Some test systems named below: DU-145 prostate; MALME-3M melanoma; MDA-MB-231 breast; RXF 393 renal; SF-268 CNS; SF-295 CNS; SF-539 CNS; UACC-257 melanoma; HCT-15 colon; HT29 colon; SNB-75 CNS; SNB-19 CNS; U251 CNS; PC-3 prostate; SK-MEL-5 melanoma; UACC-62 melanoma; LOX IMVI melanoma; SK-MEL-28 melanoma; K-562 leukemia; M14 melanoma.
Experiment in all cases: NCI-60 one-dose screen, 48 h (100 = growth as untreated, 0 = no growth, -100 = all killed)
Settings in all cases: 10 µM unless noted

Consider 8 compounds from PubChem BioAssay (NCI).

Each structure is given as a SMILES string. The panel holds about 83,000 compounds, 20% with a hit somewhere; the sample as a whole holds those more often.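 Interpretation: 100, growth as untreated; towards 0, rising growth inhibition; 0, no net growth; 0 to -100, cell death. Compounds scoring below 10 were considered active.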 Values without a mark were called inactive. Activity calls are given as the source filed them.

For `C[C@@H]1CC[C@@H]2[C@@H]1[C@H](OC(=O)/C=C/c1ccccc1)[C@]1(CCCOCCOCCOCCOC(=O)CCCC[C@@H]3SC[C@@H]4NC(=O)N[C@@H]43)C[C@@H](OC(=O)CO)[C@@]2(C)O1`, the growth in the experiment on DU-145 prostate is 103%; in the experiment on MALME-3M melanoma it was 99.6%; in the experiment with MDA-MB-231 breast it was 106%; in the experiment with RXF 393 renal, 108%; with SF-268 CNS it was 102%; in the experiment on SF-295 CNS it was 107%. Moreover, the growth in the experiment on SF-539 CNS was 103%; with UACC-257 melanoma, 109%; in the experiment on HCT-15 colon it was 106%; with HT29 colon it was 98.1%; with SNB-75 CNS, 88.8%; in the experiment with SNB-19 CNS it was 106%. In addition, the growth with U251 CNS was 105%; with PC-3 prostate, 97.7%; in the experiment on SK-MEL-5 melanoma, 105%; with UACC-62 melanoma, 102%; in the experiment on LOX IMVI melanoma, 106%; in the experiment on SK-MEL-28 melanoma it was 108%.
On to `COc1cc(-c2ccc(N=Nc3c(O)c(C(=O)Nc4ccccc4OC)cc4ccccc34)c(OC)c2)ccc1N=Nc1c(O)c(C(=O)Nc2ccccc2OC)cc2ccccc12`, for which the growth in the experiment with K-562 leukemia is 90.6%; in the experiment with MALME-3M melanoma, 90.6%; in the experiment on MDA-MB-231 breast, 76.2%; in the experiment with RXF 393 renal, 93.1%; in the experiment with SF-268 CNS, 87.5%; with SF-295 CNS, 95.1%. Besides, the growth is 103% in the experiment on SF-539 CNS; 109% with UACC-257 melanoma; 90.7% in the experiment on M14 melanoma; 101% in the experiment with HCT-15 colon; 108% with HT29 colon; 74.8% with SNB-75 CNS. For the same compound, the growth was 96% in the experiment with SNB-19 CNS; 94% with U251 CNS; 93.4% with PC-3 prostate; 98.9% in the experiment with SK-MEL-5 melanoma; 101% with UACC-62 melanoma; 86.3% in the experiment with LOX IMVI melanoma. In addition, the growth with SK-MEL-28 melanoma is 97.4%.
Consider `CCCCNC(=O)c1cc(NCc2cc(O)ccc2O)ccc1O`, for which the growth in the experiment with DU-145 prostate was 99.7%; in the experiment on MALME-3M melanoma, 108%; in the experiment with MDA-MB-231 breast it was 84%; in the experiment with RXF 393 renal it was 83.7%; in the experiment with SF-268 CNS, 84.1%; with SF-295 CNS it was 101%. Further, the growth in the experiment with SF-539 CNS was 62.2%; with UACC-257 melanoma, 68.9%; with HCT-15 colon it was 84.6%; with HT29 colon it was 80.8%; in the experiment on SNB-75 CNS it was 66.6%; with SNB-19 CNS, 106%. Moreover, the growth was 98.6% in the experiment on U251 CNS; 74.4% in the experiment on PC-3 prostate; 98.4% with SK-MEL-5 melanoma; 93.8% with UACC-62 melanoma; 91.3% in the experiment with LOX IMVI melanoma; 105% in the experiment with SK-MEL-28 melanoma.
As to `Cc1ccc(NC(=O)C(Cl)Cl)cc1`, the growth in the experiment with K-562 leukemia was 106%; in the experiment on MALME-3M melanoma, 92.7%; in the experiment on MDA-MB-231 breast, 99.1%; in the experiment with RXF 393 renal, 119%; in the experiment on SF-268 CNS, 105%; in the experiment with SF-295 CNS, 97.8%. In addition, the growth in the experiment on SF-539 CNS is 98.4%; with UACC-257 melanoma, 92%; in the experiment on M14 melanoma, 109%; in the experiment on HCT-15 colon it was 105%; with HT29 colon it was 92.7%; in the experiment with SNB-75 CNS, 101%. In addition, the growth in the experiment on SNB-19 CNS was 101%; in the experiment with U251 CNS it was 94.7%; in the experiment with PC-3 prostate, 91.8%; in the experiment on SK-MEL-5 melanoma, 99.4%; in the experiment on UACC-62 melanoma it was 98.6%; with LOX IMVI melanoma, 99.6%. For the same compound, the growth with SK-MEL-28 melanoma is 98.2%.
In the case of `Cc1ccccc1NC(=O)CN(C)C`, the growth with K-562 leukemia was 0.938% (active); with MALME-3M melanoma it was 87.2%; with MDA-MB-231 breast, 105%; in the experiment on RXF 393 renal, 124%; in the experiment with SF-268 CNS it was 103%; with SF-295 CNS, 97.3%. Further, the growth was 98.3% in the experiment with SF-539 CNS; 99.3% in the experiment on UACC-257 melanoma; 104% in the experiment on M14 melanoma; 105% in the experiment with HCT-15 colon; 90.9% in the experiment on HT29 colon; 92.6% with SNB-75 CNS. The growth is 98.8% with SNB-19 CNS; 104% with U251 CNS; 98.3% in the experiment with PC-3 prostate; 105% in the experiment with SK-MEL-5 melanoma; 99.3% with UACC-62 melanoma; 99.9% in the experiment with LOX IMVI melanoma. In the experiment with SK-MEL-28 melanoma, the growth was 96.9%.
Turning to `C[N+](C)(C)CCOC(OCC[N+](C)(C)C)(c1ccccc1)c1ccccc1`, the growth with K-562 leukemia was 99%; with MALME-3M melanoma, 126%; in the experiment on MDA-MB-231 breast it was 108%; in the experiment with RXF 393 renal it was 122%; with SF-295 CNS, 117%; in the experiment with SF-539 CNS it was 96.6%. Also, the growth with UACC-257 melanoma is 103%; in the experiment with HCT-15 colon, 104%; in the experiment on HT29 colon, 104%; in the experiment with SNB-75 CNS, 87.3%; in the experiment on SNB-19 CNS it was 93.9%; in the experiment with U251 CNS, 104%. Further, the growth with PC-3 prostate is 92.7%; with SK-MEL-5 melanoma, 110%; in the experiment on UACC-62 melanoma it was 99.3%; in the experiment with LOX IMVI melanoma, 98.6%; with SK-MEL-28 melanoma, 104%.
As for `CN1CCC(=C2c3ccccc3C=Cc3ccccc32)CC1`, the growth in the experiment on MALME-3M melanoma was 105%; with MDA-MB-231 breast, 8.64% (active); in the experiment on RXF 393 renal, 51.6%; in the experiment on SF-268 CNS, 79.8%; in the experiment with SF-295 CNS, 88.1%; in the experiment on SF-539 CNS, 87.4%. For the same compound, the growth in the experiment with UACC-257 melanoma was 81.7%; in the experiment with M14 melanoma it was 91.7%; in the experiment on HCT-15 colon it was 73.7%; in the experiment on HT29 colon, 61.9%; with SNB-75 CNS it was 47.8%; in the experiment on SNB-19 CNS it was 91.7%. Moreover, the growth with U251 CNS is 59.8%; in the experiment with PC-3 prostate, 64.9%; with SK-MEL-5 melanoma, 68.6%; in the experiment with UACC-62 melanoma, 82.5%; in the experiment on LOX IMVI melanoma, 72.1%; in the experiment with SK-MEL-28 melanoma, 85.9%.
With `COc1ccc(-n2nnc(C(=O)NCCc3c[nH]c4ccc(F)cc34)c2C)cc1`, the growth in the experiment on DU-145 prostate is 107%; in the experiment with MALME-3M melanoma it was 106%; in the experiment with MDA-MB-231 breast it was 97.8%; with RXF 393 renal it was 105%; in the experiment on SF-268 CNS, 97.3%; in the experiment with SF-295 CNS, 102%. Further, the growth in the experiment on SF-539 CNS was 103%; in the experiment on UACC-257 melanoma, 87.7%; with HCT-15 colon, 104%; in the experiment with SNB-75 CNS, 93.7%; in the experiment on SNB-19 CNS it was 105%; with U251 CNS, 92.4%. Besides, the growth in the experiment with PC-3 prostate is 87.4%; in the experiment on SK-MEL-5 melanoma, 102%; with UACC-62 melanoma, 98.4%; in the experiment with LOX IMVI melanoma, 98.6%; in the experiment on SK-MEL-28 melanoma it was 109%.
